Experimental data reported in PubChem BioAssay (EPA / NIEHS).
Results filed as inconclusive are left out. Activity calls are given as the source filed them. How the source made its calls: active means hit-call score of the fitted dose curve at least 0.9, where 1 is the maximum; inconclusive means response in the unintended direction; inactive means score below 0.9.

These compounds were tested against Nucleoli Translocation, AR (gene 367) (UniProt P10275) (assay: UPITT_HCI_U2OS_AR_TIF2_Nucleoli_Agonist: University of Pittsburgh U2OS Androgen Receptor-Transcriptional Intermediary Factor 2 (AR-TIF2) Agonism High Content Imaging Assay for Nucleoli Translocation (AID 2283998)).
Nucleoli Translocation, AR (gene 367), sequence (P10275 whole entry, looked up, the tested form may be a part): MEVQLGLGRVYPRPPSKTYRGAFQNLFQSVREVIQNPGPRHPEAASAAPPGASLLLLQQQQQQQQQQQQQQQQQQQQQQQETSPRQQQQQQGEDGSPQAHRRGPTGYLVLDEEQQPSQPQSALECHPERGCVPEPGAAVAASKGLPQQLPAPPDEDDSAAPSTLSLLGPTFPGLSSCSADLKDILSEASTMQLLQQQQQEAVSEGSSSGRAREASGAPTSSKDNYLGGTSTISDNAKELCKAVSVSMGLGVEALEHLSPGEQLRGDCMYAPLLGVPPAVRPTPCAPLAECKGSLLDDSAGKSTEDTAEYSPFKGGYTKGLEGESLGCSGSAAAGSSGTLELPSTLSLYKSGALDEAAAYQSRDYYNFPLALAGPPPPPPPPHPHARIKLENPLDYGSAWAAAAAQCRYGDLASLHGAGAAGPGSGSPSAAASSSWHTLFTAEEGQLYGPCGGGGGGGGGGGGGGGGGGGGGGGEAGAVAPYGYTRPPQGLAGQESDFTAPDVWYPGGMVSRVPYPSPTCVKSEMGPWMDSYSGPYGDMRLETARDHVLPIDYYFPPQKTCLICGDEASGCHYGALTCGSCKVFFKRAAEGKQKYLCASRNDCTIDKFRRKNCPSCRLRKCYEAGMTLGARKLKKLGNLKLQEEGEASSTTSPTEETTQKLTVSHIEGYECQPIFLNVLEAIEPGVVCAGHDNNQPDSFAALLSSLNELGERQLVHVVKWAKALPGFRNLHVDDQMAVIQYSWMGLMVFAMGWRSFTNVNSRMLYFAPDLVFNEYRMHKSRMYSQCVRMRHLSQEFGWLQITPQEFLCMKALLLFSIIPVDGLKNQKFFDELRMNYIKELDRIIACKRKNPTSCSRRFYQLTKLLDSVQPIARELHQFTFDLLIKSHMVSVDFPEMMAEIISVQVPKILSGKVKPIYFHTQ
Source text: UPITT_AR_TIF2_PPIB is a cell-based, high-content imaging assay that uses U2OS, a human osteosarcoma cell line, expressing a human androgen receptor fused to red fluorescent protein and the coactivator TIF2 fused to green fluorescent protein. UPITT_HCI_U2OS_AR_TIF2_Nucleoli_Agonist is one of four assay components measured from the UPITT_AR_TIF2_PPIB assay. It is designed to make measurements of red fluorescence localized in the nucleolar region of the cell nucleus as detected with high-content fluorescent imaging.Data from the assay component UPITT_HCI_U2OS_AR_TIF2_Nucleoli_Agonist was analyzed into 1 assay endpoint. This assay endpoint, UPITT_HCI_U2OS_AR_TIF2_Nucleoli_Agonist, was analyzed in the positive analysis fitting direction relative to DMSO as the baseline of activity. Using a type of binding reporter, measures of receptor for gain-of-signal activity can be used to understand the binding at the pathway-level as it relates to the gene AR.
Daughter plates containing 2 uL of 10 mM compounds in DMSO were prepared and replicated from the 384-well Library of Pharmacologically Active Compounds (LOPAC) master plates using the Bravo outfitted with a 384-well transfer head. Aluminum adhesive plate seals were applied with an Abgene Seal-IT 100 (Rochester, NY) plate sealer, and the plates were stored at -20 C in a Matrical MatriMinistore (Spokane, WA) automated compound storage and retrieval system. For screening, LOPAC daughter plates were withdrawn from -20C storage, thawed to ambient temperature, centrifuged 1-2 min at 50 g, and the plate seals were removed before the transfer of 98 uL of serum-free tissue culture medium (SFM) into wells using the BioTek Microflo liquid handler (BioTek, Winooski, VT) to generate a 200 uM intermediate stock concentration of library compounds (2.0% DMSO). The diluted compounds were mixed by repeated aspiration and dispensation using a 384-well P30 dispensing head on the Evolution P3 (EP3) liquid handling platform (PerkinElmer, Waltham, MA) and then 5 uL of diluted compounds was transferred to the wells of assay plates. In the LOPAC screen, compounds were individually tested at a final concentration of 20 uM (0.2% DMSO). After the diluted compounds had been transferred from the daughter plates to the primary HCS assay plates, aluminum adhesive plate seals were applied and the diluted daughter plates were stored frozen at -20C. To confirm active compounds identified in the primary screen, we withdrew the LOPAC daughter plates containing the 200 uM intermediate concentration of library compounds (2.0% DMSO) from -20C storage, thawed them to ambient temperature, centrifuged them for 1-2 min at 50 g, and removed the plate seals. A work list was generated to direct the Multiprobe Janus liquid handling platform (PerkinElmer) to cherry pick 75 uL from the wells of the diluted daughter plates that were flagged active in the primary screen and to reformat these into a 384-well plate hit confirmation daughter plate. Five microliters of primary HCS active compounds was then transferred into triplicate wells of assay plates using a 384-well P30 dispensing head on the Evolution P3 (EP3) liquid handling platform (PerkinElmer). […] Daughter plates containing 2 uL of the serially diluted compounds in DMSO were prepared and replicated from the 384-well serial dilution master plates using the Bravo outfitted with a 384-well transfer head. Aluminum adhesive plate seals were applied and plates were stored at -20C. For testing in the bioassays, daughter plates were withdrawn from -20C storage, thawed to ambient temperature, centrifuged for 1-2 min at 50 g, and the plate seals were removed before the transfer of 38 uL of SFM into wells using the BioTek Microflo liquid handler (BioTek) to generate an intermediate stock concentration of library compounds ranging from 1.95 to 500 uM (5.0% DMSO). […]

| SMILES | outcome | AC50 |
| --- | --- | --- |
| CC(C)Oc1cc(-n2nc(C(C)(C)C)oc2=O)c(Cl)cc1Cl | inactive | – |
| Cc1cc(Cl)ccc1OCC(=O)O | inactive | – |
| Cc1ccc(-c2c(Cl)nc(C#N)n2S(=O)(=O)N(C)C)cc1 | inactive | – |
| N#Cc1nn(-c2c(Cl)cc(C(F)(F)F)cc2Cl)c(N)c1S(=O)C(F)(F)F (stereo not given) | inactive | – |
| CCCC1COC(Cn2cncn2)(c2ccc(Cl)cc2Cl)O1 (stereo not given) | – | 92.8 µM (active) |
| CN(C)C(=S)SSC(=S)N(C)C | inactive | – |
| O=C(Nc1ccccc1)Nc1ccnc(Cl)c1 | – | 84.5 µM (active) |
| CCCCNC(=O)n1c(NC(=O)OC)nc2ccccc21 | inactive | – |
| CS/C(C)=N/OC(=O)N(C)SN(C)C(=O)O/N=C(\C)SC | – | 70.8 µM (active) |
| N#CC(CCc1ccc(Cl)cc1)(Cn1cncn1)c1ccccc1 (stereo not given) | inactive | – |
